Laboratory results published in ChEMBL document CHEMBL1157539, “Thousands of chemical starting points for antimalarial lead identification” (Nature, 2010).

Assays:
Assay type in all cases: functional
Plasmodium falciparum [1] = assay: GSK_TCMDC: Inhibition of Plasmodium falciparum 3D7 in whole red blood cells, using parasite LDH activity as an index of growth. Test compounds present at 2uM
Plasmodium falciparum [2] = assay: GSK_TCMDC: Inhibition of Plasmodium falciparum Dd2 in whole red blood cells, using parasite LDH activity as an index of growth. Test compounds present at 2uM
HepG2 = assay: GSK_TCMDC: Percent inhibition of human HepG2 cell line. Test compounds present at 10uM.

Row | SMILES | Inhibition (Plasmodium falciparum [1]) [%] | Inhibition (Plasmodium falciparum [2]) [%] | Inhibition (HepG2) [%]
1 | C[C@H](Cc1ccc(S(=O)(=O)c2ccc(C[C@@H](C)NC[C@H](O)c3cccc(Cl)c3)cc2)cc1)NC[C@H](O)c1cccc(Cl)c1.Cl | 99 | 98 | 100
2 | Cc1[nH]c(C)c(-c2ccc(OCCSc3ccncc3)cc2)c(=O)c1Br | 95 | 95 | 0
3 | O=C(Nc1cccc(-c2cccc(CN3CCCC3)c2)c1)c1cccc(Cl)c1.O=C(O)C(F)(F)F | 89 | 30 | 44
4 | Br.CC1(C)NC(=N)NC(=N)N1OCC=Cc1ccccc1 | 94 | 96 | 62
5 | O=C(Nc1cccc(CN2CCCN(Cc3ccc4c(c3)OCO4)CC2)c1)c1ccc2ccccc2c1.O=C(O)C(F)(F)F | 86 | 14 | 7
6 | CN(C)CCCOc1ccc(CN2CC[C@H](NC(=O)c3ccc(Cl)c(Cl)c3)C2)c2ccccc12.O=C(O)C(F)(F)F | 100 | 97 | 81
7 | O=C(Nc1ccc(C(F)(F)F)cc1)c1ccc(S(=O)(=O)NC2CCCN(CC3CCCCC3)C2)cc1.O=C(O)C(F)(F)F (centres undefined) | 99 | 0 | 45
8 | CN1CCC(C(=O)Nc2cccc(-c3ccc(-c4nc5cc(C(F)(F)F)ccc5[nH]4)s3)c2)CC1 | 100 | 95 | 29
9 | COc1cc(C(=O)NC2CCN(Cc3ccccc3)CC2)ccc1-c1nc2cc(Cl)c(Cl)cc2[nH]1 | 100 | 100 | 14
10 | CCCCOc1ccc(C(=O)C(CCC(CNC(C)(C)C)C(=O)c2ccc(OCCCC)cc2)CNC(C)(C)C)cc1.Cl (centres undefined) | 94 | 92 | 100
11 | NC(=O)COc1cccc2c1CCN(CCN1CCC(NC(=O)c3ccc(-c4ccc(Cl)cc4)cc3)CC1)C2 | 92 | 6 | 44
12 | CN1CCCN(c2ccnc3cc4c(cc23)N(C(=O)c2ccc(Cl)cc2Cl)CC4)CC1.Cl | 100 | 51 | 6
13 | Br.Oc1ccccc1CCNC1CCc2ccccc2C1 (centres undefined) | 96 | 95 | 0
14 | CCN1CCCC1CNC(=O)c1cc2c(-c3ccc(Cl)cc3)nn(C)c2s1 (centres undefined) | 96 | 20 | 27
15 | COc1cc2nc(C)nc(Nc3ccc4c(ccn4Cc4ccccc4)c3)c2cc1OC.Cl | 100 | 99 | 2
16 | Cc1[nH]c(C)c(-c2ccc(OCc3cc(F)cc(F)c3)nc2)c(=O)c1Cl | 97 | 97 | 20
17 | COc1cc(F)c2nccc([C@@H](O)CN3CCC(NC(=O)OCc4ccccc4)C(F)C3)c2c1 (some centres undefined) | 99 | 100 | 44
18 | CC(=O)Nc1ccc(CN2CCC(NC(=O)c3ccc(-c4ccc(N(C)C)cc4)s3)CC2)cc1.O=C(O)C(F)(F)F | 100 | 57 | 20
19 | NC(=O)c1ccc(NC(=O)CN(Cc2ccc(Cl)cc2)S(=O)(=O)c2ccccc2)cc1 | 90 | 75 | 2
20 | Br.NCC(=O)NC12CC3CC(CC(C3)C1)C2 | 87 | 0 | 15
21 | COc1cc(Cc2cnc(N)nc2N)cc(OCCCN2C(=O)c3ccccc3C2=O)c1OC | 96 | 0 | 0
22 | O=C(NCCSCc1c(F)cccc1Cl)c1cnc2c(c1)nc(-c1c[nH]c(-c3ccccc3)n1)n2CCc1c[nH]cn1 | 93 | 45 | 10
23 | COc1cc2nc(N3CCC(CNC(=O)c4ccc(-c5ccc(C#N)cc5C)cc4)CC3)nc(N)c2cc1OC | 100 | 99 | 28
24 | CCOC(=O)/C(=N\OC(C)(C)C(=O)NCc1ccc(O)c(O)c1)c1csc(NC(c2ccccc2)(c2ccccc2)c2ccccc2)n1 | 100 | 99 | 13
25 | COc1cc2nc(N(C)C)nc(Nc3ccc(OCc4ccccc4)cc3)c2cc1OC | 100 | 100 | 91
26 | CC1(C)N=C(N)N=C(N)N1c1cc(Cl)c(Cl)cc1Cl.Cl | 95 | 0 | 11
27 | CC[C@H]1CN(Cc2ccco2)CC[C@H]1CCCc1ccnc2ccc(O)cc12 | 93 | 14 | 31
28 | NCC1CCCN1Cc1cccc(-c2ccc(-c3nc4ccccc4[nH]3)s2)c1.O=C(O)C(F)(F)F (centres undefined) | 99 | 66 | 16
